The results in this text go back to PubChem BioAssay (EPA / NIEHS).

Experiment [1] in a line: ATG_NFI_CIS: Attagene CIS-FACTORIAL HepG2 Assay for human Nuclear Factor I (NFI) (AID 2282989). The following applies: HepG2 cis-regulatory reporter, NFI response element transcription; actives raise or lower the signal. The procedure, abridged: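 Read-out: reporter mRNA via RT-PCR plus capillary electrophoresis with fluorescence detection. Transiently transfected HepG2 (endogenous TF activity on cis promoters), 24 h compound exposure; gain or loss of signal fitted against DMSO.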

Experiment [2] is described as follows: ATG_NF_kB_CIS: Attagene CIS-FACTORIAL HepG2 Assay for human Nuclear Factor Kappa B (NF-kB) (AID 2282991). The following applies: HepG2 Attagene cis-factorial NF-kB reporter mRNA; actives raise or lower the signal. The essentials:
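DMSO served as negative control and baseline for bidirectional curve fitting. Transiently transfected HepG2 cells were dosed for 24 h, then reporter transcripts were measured by RT-PCR with capillary electrophoresis detection.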

A short description of experiment [3]: ATG_NRF2_ARE_CIS: Attagene CIS-FACTORIAL HepG2 Assay for human Nuclear Factor Erythroid 2 Related Factor 2 (NFR2) response to Antioxidant Response Elements (ARE) (AID 2282992).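 For AC50: reporter mRNA level measured by RT-PCR and capillary electrophoresis fluorescence.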 The following applies: HepG2 Attagene ARE/NRF2 reporter, transcription factor activity; actives raise or lower the signal. The procedure, abridged: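 Multiplexed reporter mRNA profiling in HepG2 after a 24 h chemical exposure. Curves fitted in both directions relative to DMSO negative control.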

The nature of experiment [4]: ATG_Oct_MLP_CIS: Attagene CIS-FACTORIAL HepG2 Assay for human Octamer-Binding Transcription Factor (Oct) (AID 2282993). The settings on record: HepG2 Attagene cis-factorial Oct reporter, mRNA; actives raise or lower the signal. The procedure, abridged: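 Read-out: reporter mRNA via RT-PCR plus capillary electrophoresis of 6-FAM-labelled fragments. Transiently transfected HepG2, 24 h exposure, endogenous TF activity on cis elements. Gain or loss of signal fitted relative to DMSO.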

The target of experiment [5] is Cellular tumor antigen p53 (Homo sapiens) (UniProt P04637). As to the kind of experiment: ATG_p53_CIS: Attagene CIS-FACTORIAL HepG2 Assay for human p53 Transcription Factor (AID 2282994). The following applies: HepG2 p53 cis-element reporter, Attagene mRNA; actives raise or lower the signal. The procedure, abridged: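 Multiplexed reporter mRNA assay in human HepG2 liver cells; cis-regulated units report endogenous factor activity. Values come from bidirectional curve fitting against DMSO negative control after 24 h treatment.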
Cellular tumor antigen p53 (Homo sapiens), sequence (P04637 whole entry, looked up): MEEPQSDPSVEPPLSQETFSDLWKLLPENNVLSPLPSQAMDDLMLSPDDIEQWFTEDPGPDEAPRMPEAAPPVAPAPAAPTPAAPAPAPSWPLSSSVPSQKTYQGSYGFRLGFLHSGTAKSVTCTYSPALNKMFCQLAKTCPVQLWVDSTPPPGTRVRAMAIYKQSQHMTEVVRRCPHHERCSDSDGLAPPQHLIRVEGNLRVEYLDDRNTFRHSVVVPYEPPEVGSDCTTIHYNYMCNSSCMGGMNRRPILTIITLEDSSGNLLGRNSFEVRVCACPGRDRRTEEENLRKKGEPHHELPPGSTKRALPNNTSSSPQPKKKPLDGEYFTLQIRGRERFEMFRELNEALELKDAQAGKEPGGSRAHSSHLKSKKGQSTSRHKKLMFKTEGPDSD

A short description of experiment [6]: BSK_3C_TissueFactor: BioMAP Diversity Plus: 3C Assay for Tissue Factor Biomarker Activity (AID 2282997). The settings on record: BioMAP 3C HUVEC, tissue factor biomarker readout; actives raise or lower the signal. The procedure, abridged: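 Values derive from bidirectional curve fitting against DMSO of Tissue Factor ELISA signals, taken 24 h after dosing primary human umbilical vein endothelial cells.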

The nature of experiment [7]: BSK_3C_uPAR: BioMAP Diversity Plus: 3C Assay for Urokinase-type plasminogen activator receptor (uPAR) Biomarker Activity (AID 2282998). The settings on record: BioMAP 3C HUVEC, uPAR biomarker ELISA; actives raise or lower the signal. The procedure, abridged:
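HUVEC primary cells; 24 h post-dose; uPAR by ELISA; gain or loss of signal fitted bidirectionally vs DMSO baseline.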

Experiment [8] in a line: BSK_3C_VCAM1: BioMAP Diversity Plus: 3C Assay for Vascular cell adhesion molecule 1 (VCAM1) Biomarker Activity (AID 2282999). The settings on record: BioMAP 3C HUVEC, VCAM1 ELISA, cytokine-stimulated; actives raise or lower the signal. The essentials: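 Human umbilical vein endothelial cells (3C system), biomarker read by ELISA 24 h after dosing; bidirectional fit against DMSO baseline. Cytotoxicity tracked by SRB total-protein staining in parallel cultures at biomarker time.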
(An ELISA detects its analyte on a solid surface through an enzyme-linked reagent.)

The nature of experiment [9]: BSK_4H_Eotaxin3: BioMAP Diversity Plus: 4H Assay for Eotaxin 3 Biomarker Activity (AID 2283000).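 For outcome: CCL26 protein level quantified by ELISA in parallel with SRB cytotoxicity check.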 The settings on record: primary human endothelial cells (HUVEC); actives raise or lower the signal. The procedure, abridged: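 Endothelial primary cells (human umbilical vein) exposed to compound for 24 h. ELISA detection of Eotaxin-3.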
Experiment [10] deals with Myc proto-oncogene protein (Homo sapiens) (UniProt P01106). As to the kind of experiment: ATG_Myc_CIS: Attagene CIS-FACTORIAL HepG2 Assay for human Myelocytomatosis (Myc) Proto-Oncogene Transcription Factor (AID 2282990). The settings on record: HepG2, Attagene cis-reporter transcription factor activity; actives raise or lower the signal. The essentials: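 Fluorescence intensity of reporter-specific cDNA fragments, separated by capillary electrophoresis, gives the signal. Transfected HepG2 cells carrying cis-promoter reporter constructs are incubated with compound for 24 h; DMSO serves as baseline.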
Myc proto-oncogene protein (Homo sapiens), sequence (P01106 whole entry, looked up, the tested form may be a part): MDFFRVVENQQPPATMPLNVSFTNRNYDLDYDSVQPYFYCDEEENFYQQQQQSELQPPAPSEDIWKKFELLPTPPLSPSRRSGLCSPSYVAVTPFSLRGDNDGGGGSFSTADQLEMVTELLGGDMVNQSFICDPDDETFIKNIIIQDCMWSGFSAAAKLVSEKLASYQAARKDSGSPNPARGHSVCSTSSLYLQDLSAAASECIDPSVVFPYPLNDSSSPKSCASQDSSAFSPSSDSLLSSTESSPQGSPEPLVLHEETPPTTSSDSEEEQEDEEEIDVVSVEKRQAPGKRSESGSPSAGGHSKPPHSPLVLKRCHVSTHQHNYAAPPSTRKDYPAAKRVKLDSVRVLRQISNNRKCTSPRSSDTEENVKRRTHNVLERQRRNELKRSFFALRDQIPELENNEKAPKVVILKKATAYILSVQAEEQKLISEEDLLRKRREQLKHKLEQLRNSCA

Several values for one entry are separate records, joined by “and”; a condition that tells them apart may be missing. Equal entries are not always repeated. The source holds several records for some structures; these can differ, active in one and inactive in another. Activity calls are given as the source filed them. Rule for the calls: active = hit-call score of the fitted dose curve at least 0.9, where 1 is the maximum; inactive = score below 0.9.

A word on the AC50: it is the concentration at which the activity in the assay is half-maximal. Take `CC[C@H](c1ccc(O)cc1)[C@@H](CC)c1ccc(O)cc1`: the call in experiment [1], in experiment [2], in experiment [4] and in experiment [5] was inactive. Moreover, the AC50 is 6.58 µM (active) [middle of 4 runs] in experiment [3]; 17.5 µM (active) in [5]; 32.5 µM (active) in experiment [6]; 21.7 µM (active) in experiment [7]; 34.2 µM (active) in experiment [8]; 27.6 µM (active) in experiment [9].

With `CCCCCCCCCCCCCCCS(=O)(=O)Oc1ccccc1`, the molecule was classed as inactive in experiment [1], in experiment [10], in experiment [2], in experiment [3], in [4] and in experiment [5]. Besides, the outcome in experiment [6], in [7], in experiment [8] and in [9] was inactive.

Regarding `CC(C)(C)c1ccc(O)c(C(C)(C)C)c1`, the result in [1], in experiment [10], in experiment [2], in experiment [3], in experiment [4] and in experiment [5] was inactive. For the same molecule, the AC50 was 8.52 µM (active) in [6], 9.34 µM (active) in experiment [7], 12.4 µM (active) in [8] and 12.1 µM (active) in experiment [9].

`CCC(C)(C)C1CCC(O)CC1` (stereo not given): the molecule was classed as inactive in experiment [1], in experiment [2], in experiment [3], in [4], in experiment [5] and in [6]. The result in experiment [7], in experiment [8] and in experiment [9] was inactive.

With `CC(C)CCCCCCOC(=O)CCCCC(=O)OCCCCCCC(C)C`, the result in [1], in experiment [10], in experiment [2], in experiment [3], in experiment [4] and in experiment [5] was inactive. Moreover, the outcome in experiment [6], in experiment [7], in [8] and in experiment [9] was inactive.

As for `O=C(OCCOCCOC(=O)c1ccccc1)c1ccccc1`, the molecule was classed as inactive in experiment [1], in experiment [2], in [3], in experiment [4], in experiment [5] and in experiment [6]. Further, the outcome in experiment [7], in [8] and in [9] was inactive.

With `Cc1cc(CCN2CCN(c3nsc4ccccc34)CC2)cc2c1NC(=O)CC2(C)C`, the molecule was classed as inactive in experiment [1], in experiment [10], in experiment [2] and in experiment [5]. Further, the AC50 was 4.32 µM (active) in [3]; 8.81 µM (active) in experiment [4]; 26.9 µM (active) in experiment [6]; 26.6 µM (active) in experiment [7]; 33.2 µM (active) in experiment [8]; 33.6 µM (active) in experiment [9].

For the molecule `O=C(O)c1ccccc1C(c1ccc(O)cc1)c1ccc(O)cc1`, the call in experiment [1], in experiment [2], in [3], in [4], in experiment [6] and in [7] was inactive. The outcome in experiment [8] and in experiment [9] was inactive.

On to `NC(=O)N1C(=O)C(C(=O)c2cc(Cl)cs2)c2cc(F)c(Cl)cc21` (stereo not given), for which the result in experiment [1], in experiment [10], in experiment [5] and in [8] was inactive. For the same molecule, the AC50 in [3] is 6.05 µM (active); in experiment [4] it was 11 µM (active); in experiment [6], 5.53 µM (active); in [7], 14.7 µM (active); in [9], 14.9 µM (active).

Turning to `CC(O)CO` (stereo not given), the call in experiment [1], in experiment [2], in [3], in [4], in experiment [5] and in [6] was inactive. The outcome in [7], in experiment [8] and in [9] was inactive.

Consider `ClC1=C(Cl)C(Cl)(Cl)C(Cl)=C1Cl`, for which the AC50 was 15.3 µM (active) and 7.42 µM (active) in [1]; 8.6 µM (active) and 5.05 µM (active) in experiment [2]; 3.07 µM (active) and 6.04 µM (active) in experiment [3]; 13.4 µM (active) and 6.26 µM (active) in experiment [4]; 17.4 µM (active) and 11.1 µM (active) in experiment [5]; 5.07 µM (active) in experiment [6]. In addition, the AC50 is 5.21 µM (active) in [7], 5.82 µM (active) in experiment [8] and 7.45 µM (active) in [9].

For `CC1=C(/C=C/C(C)=C/C=C/C(C)=C/C(=O)O)C(C)(C)CCC1`, the outcome in experiment [1], in experiment [10], in experiment [2], in [3], in [4] and in [5] was inactive. The result in experiment [6] and in experiment [7] was inactive. The AC50 in experiment [3] is 35.7 µM (active); in experiment [4], 24.2 µM (active); in experiment [5], 20.6 µM (active); in experiment [8], 27.9 µM (active); in experiment [9], 9.37 µM (active).

Take `O=C(O)Cc1cc(I)c(Oc2cc(I)c(O)c(I)c2)c(I)c1`: the AC50 was 47.9 µM (active) and 17.2 µM (active) in experiment [1]; 48.6 µM (active) and 16.8 µM (active) in [10]; 105 µM (active) and 46.1 µM (active) in experiment [2]; 17 µM (active) and 16.9 µM (active) in [3]; 34.8 µM (active) and 33.3 µM (active) in experiment [4]; 24.3 µM (active) in experiment [6]. The molecule was classed as inactive in experiment [5], in experiment [7], in [8] and in experiment [9].

For the molecule `CCCCC(CC)COC(=O)CCCCC(=O)OCC(CC)CCCC` (stereo not given), the outcome in experiment [1], in experiment [10], in experiment [2], in experiment [3], in [4] and in experiment [5] was inactive. The result in experiment [6], in experiment [7], in [8] and in experiment [9] was inactive.

For `C[C@@H]1C[C@H]2[C@@H]3CCC4=CC(=O)C=C[C@]4(C)[C@@]3(F)[C@@H](O)C[C@]2(C)[C@@]1(O)C(=O)COP(=O)(O)O`, the result in experiment [1], in [2], in experiment [3], in experiment [4], in experiment [5] and in experiment [6] was inactive. Also, the outcome in experiment [7], in experiment [8] and in experiment [9] was inactive. The AC50 in experiment [9] is 8.66 µM (active).

On to `CC(C)(C)c1cccc(C(C)(C)C)c1O`, for which the AC50 in experiment [1] was 159 µM (active); in experiment [10], 152 µM (active); in experiment [3], 167 µM (active); in experiment [4], 166 µM (active); in [5], 177 µM (active). Also, the molecule was classed as inactive in experiment [2], in experiment [6], in experiment [7], in experiment [8] and in [9].

As to `Cc1oc(-c2ccccc2)nc1CCOc1ccc(C[C@H](Nc2ccccc2C(=O)c2ccccc2)C(=O)O)cc1`, the result in experiment [1], in experiment [2], in experiment [3] and in experiment [5] was inactive. The AC50 in experiment [4] is 18.2 µM (active); in experiment [6], 36.7 µM (active); in experiment [7] it was 14.6 µM (active); in experiment [8] it was 33.1 µM (active); in [9], 36.2 µM (active).
